# Test results published in PubChem BioAssay (NCI).
# Values joined by “and” are separate entries in the source; they are usually repeats but may differ in a detail not shown here. Equal values may be shown once. The panel holds about 83,000 compounds, 20% with a hit somewhere; the sample as a whole holds those more often.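 Each cell line was grown in a 96-well plate and treated with one concentration of compound for 48 hours. Values below 10 were considered active.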 Active and inactive are the calls of the source.
# Legend:
# Assay in all cases: NCI-60 one-dose screen, 48 h (100 = growth as untreated, 0 = no growth, -100 = all killed)
# HCT-15 colon = test system: HCT-15 colon
# HT29 colon = test system: HT29 colon
# SNB-75 CNS = test system: SNB-75 CNS
# SNB-19 CNS = test system: SNB-19 CNS
# U251 CNS = settings: 10 µM unless noted
# PC-3 prostate = test system: PC-3 prostate
# SK-MEL-5 melanoma = test system: SK-MEL-5 melanoma
# UACC-62 melanoma = test system: UACC-62 melanoma
# LOX IMVI melanoma = test system: LOX IMVI melanoma
# SK-MEL-28 melanoma = test system: SK-MEL-28 melanoma
smiles,measurement,setting,value
O=C(Nc1c(Cl)cccc1Cl)Oc1cccc2cccnc12,growth,HCT-15 colon; 10 µM,27.9% (inactive)
same,growth,HCT-15 colon; 100 µM,18.3% (inactive)
same,growth,HT29 colon; 10 µM,79.4% (inactive)
same,growth,HT29 colon; 100 µM,55.3% (inactive)
same,growth,SNB-75 CNS; 10 µM,73.1% (inactive)
same,growth,SNB-75 CNS; 100 µM,20.8% (inactive)
same,growth,SNB-19 CNS; 10 µM,56.4% (inactive)
same,growth,SNB-19 CNS; 100 µM,25.8% (inactive)
same,growth,U251 CNS,19.5% [100 µM] (inactive)
same,growth,PC-3 prostate; 10 µM,41% (inactive)
same,growth,PC-3 prostate; 100 µM,19.3% (inactive)
same,growth,SK-MEL-5 melanoma; 10 µM,55.9% (inactive)
same,growth,SK-MEL-5 melanoma; 100 µM,14.4% (inactive)
same,growth,UACC-62 melanoma; 10 µM,20.2% (inactive)
same,growth,UACC-62 melanoma; 100 µM,-74.8% (active)
same,growth,LOX IMVI melanoma; 10 µM,33.1% (inactive)
same,growth,LOX IMVI melanoma; 100 µM,7.87% (active)
same,growth,SK-MEL-28 melanoma; 10 µM,73.9% (inactive)
same,growth,SK-MEL-28 melanoma; 100 µM,38.5% (inactive)
COc1cc(NS(C)(=O)=O)ccc1Nc1c2ccccc2nc2ccccc12,growth,HCT-15 colon; 10 µM unless noted,29.4% [2.5 µM] (inactive)
same,growth,HT29 colon; 10 µM unless noted,43.4% [2.5 µM] (inactive)
same,growth,SNB-75 CNS; 10 µM unless noted,27.9% [2.5 µM] (inactive)
same,growth,SNB-19 CNS; 2.5 µM,14.5% (inactive)
same,growth,SNB-19 CNS; 10 µM,-26% (active) and 28.9% (inactive) and 35.6% (inactive)
same,growth,U251 CNS,18.7% [2.5 µM] (inactive)
same,growth,PC-3 prostate; 10 µM unless noted,52.8% [2.5 µM] (inactive)
same,growth,SK-MEL-5 melanoma; 10 µM unless noted,3.48% [2.5 µM] (active)
same,growth,UACC-62 melanoma; 2.5 µM,29.1% (inactive)
same,growth,UACC-62 melanoma; 250 µM,-86.2% (active) and -100% (active)
same,growth,SK-MEL-28 melanoma; 10 µM unless noted,52.5% (inactive) and 63.7% (inactive) and 53.8% (inactive)
O=C(O)c1c(Cl)c(Cl)c(Cl)c(Cl)c1-c1c2cc(I)c(=O)c(I)c-2oc2c(I)c(O)c(I)cc12,growth,HCT-15 colon; 10 µM,101% (inactive) and 107% (inactive) and 90.1% (inactive)
same,growth,HCT-15 colon; 100 µM,22.9% (inactive)
same,growth,HT29 colon; 10 µM,105% (inactive) and 104% (inactive) and 95.2% (inactive)
same,growth,HT29 colon; 100 µM,39.2% (inactive)
same,growth,SNB-75 CNS; 10 µM,108% (inactive) and 91.1% (inactive) and 49.5% (inactive)
same,growth,SNB-75 CNS; 100 µM,26% (inactive)
same,growth,SNB-19 CNS; 10 µM,100% (inactive) and 98.4% (inactive) and 97.9% (inactive)
same,growth,SNB-19 CNS; 100 µM,-47.9% (active)
same,growth,U251 CNS,98.5% (inactive) and 95.3% (inactive) and 97.7% (inactive)
same,growth,PC-3 prostate; 10 µM,116% (inactive) and 82.8% (inactive) and 34% (inactive)
same,growth,PC-3 prostate; 100 µM,-7.17% (active)
same,growth,SK-MEL-5 melanoma; 10 µM,107% (inactive) and 110% (inactive) and 96.1% (inactive)
same,growth,SK-MEL-5 melanoma; 100 µM,22.1% (inactive)
same,growth,UACC-62 melanoma; 10 µM,98.8% (inactive) and 107% (inactive) and 96.1% (inactive)
same,growth,UACC-62 melanoma; 100 µM,-41.3% (active)
same,growth,SK-MEL-28 melanoma; 10 µM,105% (inactive) and 327% (inactive) and 108% (inactive)
same,growth,SK-MEL-28 melanoma; 100 µM,-55.7% (active)
CCCCCCCCCCCCCCCCCCOP(=O)([O-])OC1CC[N+](C)(C)CC1,growth,HCT-15 colon; 10 µM unless noted,-50% (active) and -67.9% (active)
same,growth,HT29 colon; 10 µM unless noted,2.35% (active) and -29.9% (active)
same,growth,SNB-75 CNS; 10 µM unless noted,10.6% (inactive) and -41.7% (active)
same,growth,SNB-19 CNS; 10 µM unless noted,-29.2% (active) and -65.1% (active)
same,growth,U251 CNS,-35.1% (active) and -68.1% (active)
same,growth,PC-3 prostate; 10 µM unless noted,-50.8% (active) and -75.1% (active)
same,growth,SK-MEL-5 melanoma; 10 µM unless noted,38.7% (inactive) and 20% (inactive)
same,growth,UACC-62 melanoma; 10 µM unless noted,25.3% (inactive) and 37.2% (inactive)
same,growth,LOX IMVI melanoma; 10 µM unless noted,11.4% (inactive) and -3.66% (active)
same,growth,SK-MEL-28 melanoma; 10 µM unless noted,57.3% (inactive)
CC(=O)C(=Cc1ccc(C=C(C(C)=O)C(C)=O)cc1)C(C)=O,growth,HCT-15 colon; 10 µM unless noted,-32.7% (active)
same,growth,HT29 colon; 10 µM unless noted,-60.5% (active)
same,growth,SNB-75 CNS; 10 µM unless noted,73.1% (inactive)
same,growth,SNB-19 CNS; 10 µM unless noted,19.1% (inactive)
same,growth,U251 CNS,-23.7% (active)
same,growth,PC-3 prostate; 10 µM unless noted,2.43% (active)
same,growth,SK-MEL-5 melanoma; 10 µM unless noted,72.8% (inactive)
same,growth,UACC-62 melanoma; 10 µM unless noted,-41.6% (active)
same,growth,LOX IMVI melanoma; 10 µM unless noted,-97.8% (active)
same,growth,SK-MEL-28 melanoma; 10 µM unless noted,-34.8% (active)
O=C(/C=C/c1cccc(Cl)c1)c1ccccc1,growth,HCT-15 colon; 10 µM unless noted,56.7% (inactive) and 62.8% (inactive)
same,growth,HT29 colon; 10 µM unless noted,95.2% (inactive) and 32.4% (inactive)
same,growth,SNB-75 CNS; 10 µM unless noted,104% (inactive) and 95.2% (inactive)
same,growth,SNB-19 CNS; 10 µM unless noted,89.3% (inactive) and 76.4% (inactive)
same,growth,U251 CNS,75.9% (inactive) and 45% (inactive)
same,growth,PC-3 prostate; 10 µM unless noted,96% (inactive) and 88.8% (inactive)
same,growth,SK-MEL-5 melanoma; 10 µM unless noted,94% (inactive) and 93.4% (inactive)
same,growth,UACC-62 melanoma; 10 µM unless noted,81.5% (inactive)
same,growth,LOX IMVI melanoma; 10 µM unless noted,60.5% (inactive) and 20.8% (inactive)
same,growth,SK-MEL-28 melanoma; 10 µM unless noted,114% (inactive) and 109% (inactive)
Cc1cc(N)c2ccccc2[n+]1CCCCCCCCCC[n+]1c(C)cc(N)c2ccccc21,growth,HCT-15 colon; 10 µM unless noted,26.2% (inactive) and 42.4% (inactive)
same,growth,HT29 colon; 10 µM unless noted,2.09% (active) and -13.8% (active)
same,growth,SNB-75 CNS; 10 µM unless noted,21.3% (inactive) and -8.96% (active)
same,growth,SNB-19 CNS; 10 µM unless noted,21.3% (inactive) and 12.5% (inactive)
same,growth,U251 CNS,-51.1% (active) and 15.5% (inactive)
same,growth,PC-3 prostate; 10 µM unless noted,8% (active) and 14.1% (inactive)
same,growth,SK-MEL-5 melanoma; 10 µM unless noted,-57.8% (active) and -99.9% (active)
same,growth,UACC-62 melanoma; 10 µM unless noted,-66.5% (active) and 1.93% (active)
same,growth,LOX IMVI melanoma; 10 µM unless noted,-73% (active) and 37.4% (inactive)
same,growth,SK-MEL-28 melanoma; 10 µM unless noted,-26.4% (active)
Cc1ccnc(NC(c2ccccc2)c2ccc3cccnc3c2O)c1 (centres undefined),growth,HCT-15 colon; 10 µM unless noted,27.9% (inactive)
same,growth,HT29 colon; 10 µM unless noted,43.1% (inactive)
same,growth,SNB-75 CNS; 10 µM unless noted,52.2% (inactive)
same,growth,SNB-19 CNS; 10 µM unless noted,40.3% (inactive)
same,growth,U251 CNS,20.4% (inactive)
same,growth,PC-3 prostate; 10 µM unless noted,35.3% (inactive)
same,growth,SK-MEL-5 melanoma; 10 µM unless noted,39.4% (inactive)
same,growth,UACC-62 melanoma; 10 µM unless noted,26.3% (inactive)
same,growth,LOX IMVI melanoma; 10 µM unless noted,28.1% (inactive)
same,growth,SK-MEL-28 melanoma; 10 µM unless noted,47% (inactive)
CN(C)C(=O)c1ccc(SC(=S)NCc2ccccc2)cc1,growth,HCT-15 colon; 10 µM,92.2% (inactive)
same,growth,HCT-15 colon; 100 µM,-35.1% (active)
same,growth,HT29 colon; 10 µM,107% (inactive)
same,growth,HT29 colon; 100 µM,-62% (active)
same,growth,SNB-75 CNS; 10 µM,110% (inactive)
same,growth,SNB-75 CNS; 100 µM,1.41% (active)
same,growth,SNB-19 CNS; 10 µM,109% (inactive)
same,growth,SNB-19 CNS; 100 µM,-0.973% (active)
same,growth,U251 CNS,16.7% [100 µM] (inactive)
same,growth,PC-3 prostate; 10 µM,97.1% (inactive)
same,growth,PC-3 prostate; 100 µM,17.6% (inactive)
same,growth,SK-MEL-5 melanoma; 10 µM,102% (inactive)
same,growth,SK-MEL-5 melanoma; 100 µM,-53.1% (active)
same,growth,UACC-62 melanoma; 10 µM,103% (inactive)
same,growth,UACC-62 melanoma; 100 µM,1.05% (active)
same,growth,SK-MEL-28 melanoma; 10 µM,106% (inactive)
same,growth,SK-MEL-28 melanoma; 100 µM,-34.8% (active)
